# Source: PubChem BioAssay (NCATS)
# Results filed as inconclusive are left out. The source made the active and inactive calls. Calls follow the shape of the dose curve; as a rule, active = well fitted curve in the direction sought with a large enough effect; inconclusive = small, poorly fitted or top-dose-only effect, or another doubt; inactive = no such curve, though single readings can be large or run the other way.
# Target: Protein phosphatase 1D (Homo sapiens) (UniProt O15297)
# Assay: Rhodamine-PBP qHTS Assay for Modulators of WT P53-Induced Phosphatase 1 (WIP1) (AID 1347425); also: % of control where 0% means no effect
# Conditions: recombinant WIP1, Rhodamine-PBP phosphate fluorescence, real-time; series mostly up to 57.5 µM; activity change, negative = inhibition: at the top concentration
# How it was run: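 WIP1 (5 nM final) was preincubated with compound for 1 hour at room temperature. It then dephosphorylated 10 uM VEPPL-pS-QETFS peptide in Tris-HCl pH 7.5 with 30 mM MgCl2. Released Pi was detected by 10 uM Rh-PBP fluorescence (ex 525/em 598 nm) read at 1-min intervals for 11 min, as delta f1 - f0.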
# Protein phosphatase 1D (Homo sapiens), sequence (O15297 whole entry, looked up): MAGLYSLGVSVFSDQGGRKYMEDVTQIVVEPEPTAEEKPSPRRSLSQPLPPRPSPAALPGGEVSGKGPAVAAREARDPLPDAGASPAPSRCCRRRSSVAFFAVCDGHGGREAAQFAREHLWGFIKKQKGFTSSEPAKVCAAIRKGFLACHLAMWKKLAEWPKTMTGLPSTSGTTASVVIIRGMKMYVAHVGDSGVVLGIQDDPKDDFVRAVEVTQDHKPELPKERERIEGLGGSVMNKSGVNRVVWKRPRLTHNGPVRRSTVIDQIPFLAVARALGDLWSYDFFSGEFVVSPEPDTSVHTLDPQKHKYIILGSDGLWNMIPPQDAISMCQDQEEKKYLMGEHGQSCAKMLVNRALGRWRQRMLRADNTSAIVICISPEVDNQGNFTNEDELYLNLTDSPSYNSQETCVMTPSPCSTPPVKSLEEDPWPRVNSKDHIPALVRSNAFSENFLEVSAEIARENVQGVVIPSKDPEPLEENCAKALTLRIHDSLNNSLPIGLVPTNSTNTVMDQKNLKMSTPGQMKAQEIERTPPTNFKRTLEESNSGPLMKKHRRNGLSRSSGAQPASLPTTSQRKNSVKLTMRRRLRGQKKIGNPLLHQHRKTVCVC
row,Structure (SMILES),"activity change, negative = inhibition"
1,CC(C)(C#N)c1cc(Cn2cncn2)cc(C(C)(C)C#N)c1,2.62% (inactive)
2,C[C@@H]1CN(c2c(F)c(N)c3c(=O)c(C(=O)O)cn(C4CC4)c3c2F)C[C@H](C)N1,1.54% [at 23.8 µM] (inactive)
3,O=S(=O)(O)CCS,-3.55% (inactive)
4,Oc1c(Cl)cc(Cl)c2cccnc12,3.48% (inactive)
5,CN(Cc1cc(Br)cc(Br)c1N)C1CCCCC1,12.1% (inactive)
6,Cc1oc(=O)oc1CN1CCN(c2cc3c(cc2F)c(=O)c(C(=O)O)c2n3C(C)S2)CC1 (centres undefined),5.79% (inactive)
7,CN(C)c1ccc(C(=C2C=CC(=[N+](C)C)C=C2)c2ccc(N(C)C)cc2)cc1,6.57% (inactive)
8,CCC(=O)O[C@]1(C(=O)CCl)[C@@H](C)C[C@H]2[C@@H]3CCC4=CC(=O)C=C[C@]4(C)[C@@]3(F)[C@@H](O)C[C@@]21C,-0.154% (inactive)
9,Cc1nnc(NS(=O)(=O)c2ccc(N)cc2)s1,11.5% (inactive)
10,C[C@@H](CN1CC(=O)NC(=O)C1)N1CC(=O)NC(=O)C1,-7.5% (inactive)
11,Nc1[nH]c(=O)ncc1F,10.4% (inactive)
12,OC(Cn1cncn1)(Cn1cncn1)c1ccc(F)cc1F,7.07% (inactive)
13,COc1ccc(C(=O)CC(=O)c2ccc(C(C)(C)C)cc2)cc1,-4.41% (inactive)
14,CC(C)OC(=O)C(C(=O)OC(C)C)=C1SC=CS1,29.2% (inactive)
15,CCC(C)(C)c1ccc(CC(C)CN2C[C@@H](C)O[C@@H](C)C2)cc1 (some centres undefined),25.4% (inactive)
16,CC(=O)[C@H]1CC[C@H]2[C@@H]3CC=C4C[C@@H](O)CC[C@]4(C)[C@H]3CC[C@]12C,-6.78% (inactive)
17,CCCCOc1ccc(CC(=O)NO)cc1,-10% (inactive)

row,Structure (SMILES),"activity change, negative = inhibition"
1,CN(CCOc1ccc(CC2SC(=O)NC2=O)cc1)c1ccccn1 (centres undefined),-0.618% (inactive)
2,Cn1nnc2c(C(N)=O)ncn2c1=O,11.9% (inactive)
3,CC(C)C1CCC(C(=O)N[C@H](Cc2ccccc2)C(=O)O)CC1 (some centres undefined),-27% (inactive)
4,CCOC(=O)c1ccc(C#Cc2ccc3c(c2)C(C)(C)CCS3)nc1,17.3% (inactive)
5,COCCCOc1cc(C[C@@H](C[C@H](N)[C@@H](O)C[C@H](C(=O)NCC(C)(C)C(N)=O)C(C)C)C(C)C)ccc1OC,7.96% (inactive)
6,NNC(=O)c1ccncc1,0.251% (inactive)
7,CC(C)Cn1cnc2c(N)nc3ccccc3c21,11.6% [at 23.8 µM] (inactive)
8,C[C@]12C=CC(=O)C=C1CC[C@@H]1[C@@H]2C(=O)C[C@@]2(C)[C@H]1CC[C@]2(O)C(=O)CO,-1.85% (inactive)
9,CCN[C@H]1C[C@H](C)S(=O)(=O)c2sc(S(N)(=O)=O)cc21,-1.11% (inactive)
10,COC(c1ccccc1)(c1ccccc1)[C@H](Oc1nc(C)cc(C)n1)C(=O)O,7.29% (inactive)
11,C#CCN[C@@H]1CCc2ccccc21,17% (inactive)
12,CCCOc1ccc(C(=O)OCCN(CC)CC)cc1N,5.56% (inactive)
13,NS(=O)(=O)c1cc2c(cc1Cl)NC(C(Cl)Cl)NS2(=O)=O (centres undefined),-4.77% (inactive)
14,CC(C)C[C@H](NC(=O)[C@H](CCc1ccccc1)NC(=O)CN1CCOCC1)C(=O)N[C@@H](Cc1ccccc1)C(=O)N[C@@H](CC(C)C)C(=O)[C@@]1(C)CO1,38.5% (inactive)
15,CNNCc1ccc(C(=O)NC(C)C)cc1,-6.41% (inactive)
16,NCCCC(O)(P(=O)(O)O)P(=O)(O)O,1.76% (inactive)
17,O=c1oc2c(O)c(O)cc3c(=O)oc4c(O)c(O)cc1c4c23,-3.71% [at 23.8 µM] (inactive)
